Pf Dd2 growth = Plasmodium falciparum Dd2 growth inhibition; 4.3% of 120,000 active; Potency, µM (titrated, usually from 28.9 µM), inactives show at the top dose activity, negative = inhibition, usual class: inhibitors; P. falciparum Dd2 growth, SYBR Green, 72 h; AID 1347417; active = well fitted inhibition curve with a large enough effect;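 note: plate controls were DMSO vehicle for no effect and reference drug for full effect; nearly all actives have a fitted effect of over 65% in size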
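Readout: SYBR Green fluorescence, 485 nm excitation, 535 nm emission, after ~16 h lysis at 37C. Before that, Dd2-infected red cells (2.5% hematocrit) grew 72 h with compound, 29 uM top final concentration.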
Active calls of the source: *; [ ] = another dose, or the depositor's remark. The full list was thinned out, with hits kept by preference. Potency is the fitted concentration of half-maximal effect.

For CC(C)CCN1CCn2c(nnc2-c2ccccc2)C1 the results were Pf Dd2 growth -6.1%[44.1 µM].
Cc1cc(C(F)(F)F)nn1CC(=O)NCC12CCC=C1N(C)C(=O)CC2 (configuration not stated) was read as Pf Dd2 growth -3.0%.
COc1ccc(CN2CCC3(C2)C(=NC2CCCCC2)NC(=O)N3c2cccc(OC)c2)cc1 (configuration not stated) was read as Pf Dd2 growth 2.82µM*.
Screening Cc1ccc(N2CC(c3noc(C4(c5ccccc5)CC4)n3)CC2=O)cc1 (configuration not stated) returned Pf Dd2 growth -18.4%.
CCCS(=O)(=O)NCCc1ncc(C)n1CCOC was read as Pf Dd2 growth -6.5%.
`COc1cccn(CC(=O)N(Cc2ccc(SC)cc2)C2CC2)c1=O` gave Pf Dd2 growth -20.8%.
Screening CCc1nc2c(c(-c3ccc(O)cc3)n1)CCN(Cc1ccc(OC)cc1)CC2 returned Pf Dd2 growth 2µM*.
N#Cc1cccc(CN2CC[C@@H]3OCC(=O)N(Cc4c[nH]c5ccccc45)[C@H]3CC2)c1 was read as Pf Dd2 growth inactive.
For CCOC(=O)c1cc(-c2ccc(OC)cc2)nn1Cc1ccccc1 the results were Pf Dd2 growth -1.0%.
Screening CCCN(CC1CCOC1)S(=O)(=O)c1ccc(F)c(Cl)c1 (configuration not stated) returned Pf Dd2 growth inactive[5.79 µM].
CC(C)c1noc(CN(C)C(=O)c2csc3nc(-c4ccc(F)cc4)cn23)n1 was read as Pf Dd2 growth -29.1%.
O=C(N1CCC2(CCCCO2)CC1)C1(c2ccccc2)CC1 was read as Pf Dd2 growth inactive.
For CCCCNC(=O)C1CCc2sc(C(=O)N3CCOCC3)cc2C1 (configuration not stated) the results were Pf Dd2 growth -2.0%.
Screening Cc1noc([C@H]2CCN(C(=O)NCc3ccc(F)cc3)C[C@H]2NC(=O)C2CCOCC2)n1 returned Pf Dd2 growth 19.7%.
COc1cccc(N2C(=O)NC(=NC3CCCCC3)C23CCCN(Cc2ccsc2)C3)c1 (configuration not stated) was read as Pf Dd2 growth 11.2µM*.
O=C(c1ccc(Cl)nc1)N1CCC(c2nn(-c3ccccc3)c(=O)[nH]2)CC1 was read as Pf Dd2 growth -18.9%.
For Cc1ccc(CNCc2c(C(=O)O)n(Cc3ccc(C)cc3)c3cc(C)ccc23)cc1 the results were Pf Dd2 growth -13.4%.
Screening O=C(NC[C@H]1O[C@@H]2C[C@@H](CC(=O)N3CCOCC3)O[C@@H]2[C@@H]1O)Nc1ccc(F)cc1 returned Pf Dd2 growth 2.0%[44.1 µM].
Cn1cccc1CN1CCCC(COc2ccccc2C(=O)N2CCCCC2)C1 (configuration not stated) was read as Pf Dd2 growth inactive.
`CN1C(=O)C2(CCN(C(=O)CCCS(N)(=O)=O)CC2)c2ccccc21` gave Pf Dd2 growth 3.7%.
Screening COc1cccc(-c2nc(SCc3ccc(C)cc3)n3[nH]c(=O)cc3n2)c1 returned Pf Dd2 growth inactive.
CCOc1ccc2c(c1)NC(c1ccc(OCC)c(OCC)c1)=NC(c1ccc(F)cc1)=N2 was read as Pf Dd2 growth 12.6µM*.
Screening Cn1cc(S(=O)(=O)c2ccccc2)c(=O)c2cc(F)c(N3CCCC3)cc21 returned Pf Dd2 growth -15.6%.
Screening Cc1ccc2[nH]c(CN3CCNCC(C(=O)O)C3)nc2c1C (configuration not stated) returned Pf Dd2 growth -12.9%.
Screening Cc1ccc(Cl)cc1N1CCN(C(=O)CCC(=O)Nc2ccc3nc(N4CCC(C)CC4)cc(C)c3c2)CC1 returned Pf Dd2 growth 3.55µM*.
For COc1ccc2[nH]c3c(c2c1)CCNC31CCN(C(=O)c2ccc(C)s2)CC1 the results were Pf Dd2 growth -22.3%.
For O=C(NCc1ccc(F)cc1)c1noc(-c2ccc(F)cc2)n1 the results were Pf Dd2 growth 18.6%.
CCN(CC)C(=O)C1N(C(C)C)C(=O)C12CCCC2 (configuration not stated) was read as Pf Dd2 growth 16.2%.
Screening Cc1nc(CCCNC(=O)[C@H]2CCC[C@@H](O)C2)sc1C returned Pf Dd2 growth 3.5%.
`O=C([C@@H]1C[C@H](Oc2cccnc2)CN1C(=O)Cc1ccccc1)N1CCCC1` gave Pf Dd2 growth inactive.
O=C(c1cccs1)N1CCCC1c1nc(C2CCOCC2)no1 (configuration not stated) was read as Pf Dd2 growth -14.7%.
Screening Cc1nc2c(c(-c3ccc(O)cc3)n1)CN(Cc1ccc(OC(F)(F)F)cc1)CC2 returned Pf Dd2 growth -1.2%.
Screening COCc1nc2ccccc2n1CCOc1cccc(C)c1 returned Pf Dd2 growth 22.2%.
Screening CCn1nc(C)c(CN2C[C@@H](CO)[C@H](c3nc(COC)no3)C2)c1C returned Pf Dd2 growth 14.7%.
For O=C(Cc1ccc(O)cc1)N1Cc2ccccc2CC2(CCN(Cc3ccncc3)C2)C1 (configuration not stated) the results were Pf Dd2 growth 7.94µM*.
For CCn1ncc(N2CCC(NC(=O)c3ccc(C)cc3C)CC2)cc1=O the results were Pf Dd2 growth -18.0%.
Screening O=C(COc1ccc(F)cc1)N1CCC2(CC1)CC(OCC1CC1)CCO2 (configuration not stated) returned Pf Dd2 growth inactive.
`COC(=O)[C@H](NC(=O)[C@@H]1[C@@H](NC(=O)Nc2ccc(F)cc2F)CCN1C(=O)c1cnccn1)C(C)C` gave Pf Dd2 growth 5.4%.
Screening O=C(c1cccc(O)c1)N1CCCC(CCc2cccc(C(F)(F)F)c2)C1 (configuration not stated) returned Pf Dd2 growth inactive.
Screening COC(=O)c1c(NC(=O)c2ccc(OC)cc2)c2cc(NC(C)CCn3cccn3)cnc2n1C (configuration not stated) returned Pf Dd2 growth -20.3%.
Screening COc1ccc(C(=O)N2CCC[C@H](n3c(=O)n(CC4CC4)c4cccnc43)C2)cc1F returned Pf Dd2 growth 12.6µM*.
Screening Cc1cccc(C(=O)N2C[C@@H](F)C[C@H]2C(=O)N2CCc3ccccc3C2)c1 returned Pf Dd2 growth 12.3%.
`CC(C(=O)NCc1cc(F)ccc1F)C1CCOCC1` (configuration not stated) gave Pf Dd2 growth 1.2%.
`CC(C)C(=O)NCC1Cn2cccc2C(=O)N1Cc1ccccc1` (configuration not stated) gave Pf Dd2 growth inactive.
COc1ccc2c(CNCc3ccc(Cl)cc3)c(C(=O)O)n(Cc3ccccc3C)c2c1 was read as Pf Dd2 growth 11.2µM*.
O=C(c1ccc(Cl)cc1)N1CCC2(COc3ccncc3[S+](=O)([O-])N2)C1 (configuration not stated) was read as Pf Dd2 growth -11.9%.
CCCCN(Cc1ccccc1)Cc1cn[nH]c1-c1ccc(OC)cc1OC was read as Pf Dd2 growth 12.6µM*.
Screening CC(C)c1noc(C2CCCN(C(=O)CCCc3ccccc3)CCC(=O)NCC2)n1 (configuration not stated) returned Pf Dd2 growth inactive.
`COc1cccc(CC(=O)N2CCN(C(=O)c3nnn4c3COC(c3ccc(F)cc3)C4)CC2)c1` (configuration not stated) gave Pf Dd2 growth inactive.
For CC(=O)N1CCCC2(CC(c3ccccn3)=NO2)C1 (configuration not stated) the results were Pf Dd2 growth 16.7%[44.1 µM].
For Cc1c(C(=O)Nc2ccc(F)c(C(F)(F)F)c2)sc2nc(-c3ccccc3)cn12 the results were Pf Dd2 growth 11.2µM*.
CN(C)c1ccc(CN2CC[C@H](c3nc4ccccc4n3C)C2)cc1 was read as Pf Dd2 growth -8.2%[44.1 µM].
